Results filed as inconclusive are left out. Activity calls are given as the source filed them. Calls come from the whole dose curve; as a rule, active = well fitted curve in the direction sought with a large enough effect (not every such curve was filed as active); inconclusive = small, poorly fitted or top-dose-only effect, or effect the other way, or another doubt; inactive = no such curve, though single readings can be large or run the other way.

The experiment is described as follows: Cell viability assay for measurement of the protective activity of small molecules against cell death caused by Zika virus infection in human neural progenitor cells (hNPCs). As to conditions: hNPC ZIKV-induced death protection, ATP luminescence, 72 h; series mostly up to 46.1 µM. The text has this: National Center for Advancing Translational Sciences [NCATS] Johns Hopkins University School of Medicine Florida State University Assay Overview: Zika virus infection causes cell death in certain cell types including human neural progenitor cells (hNPCs), astrocytes, and astrocytoma cell line (SNB-19). This cell viability assay measures the ATP content (level) in human neural progenitor cells (hNPCs) using a luminescence readout that is proportional to viable cell numbers. Decrease in the luminescence signal after Zika virus infection indicates the cell death caused by Zika virus. Small molecule inhibitors […] the decreased luminescence signal after Zika virus infection, indicating the protective effect of that small molecule on the cell death caused by Zika virus infection. This observed protective effect of small molecules against Zika virus induced cell death may result from inhibition of virus replication or cellular response to the virus infection.
Assay Protocol Summary: The medium for hNPCs consists of DMEM/F12, N2 supplement (ThermoFisher, Cat.# 17502048), NEAA (ThermoFisher, Cat. # 11140050), 2 ug/ml heparin, 2 uM cyclopamine, and B27 (ThermoFisher, Cat. # 17504044). The ATP content assay kit (PerkinElmer, Cat.# 6016731) was used to determine cell viability. The reagent was reconstituted and prepared as described by the manufacturer. Cells were seeded in 384- or 1536-well assay plates and cultured at 37 C with 5% CO2 for 16 to 20 hours. The typical cell seeding density in the 1536-well plate assay is 350 cells/well in 3 ul medium for hNPCs in the tissue cultured treated/PDL coated plates. Compounds were added to cells and incubated for one hour before addition of ZIKV solution to cells (2 FFU/cell). After incubation at 37 C with 5% CO2 for 72 hours, the reagent mixture of the ATP content assay kit was added to each well, followed by incubation at room temperature for 10 minutes. The luminescence intensity of the assay plates was measured using a ViewLux plate reader (PerkinElmer). […] The percentage inhibitions of the decreased cell viability by small molecule inhibitors were then calculated.
Turning to `CC(C)[C@H]1C(=O)N[C@H](CO)Cc2c[nH]c3cccc(c23)N1C`, the call was inactive.

For the compound `CC[n+]1c(-c2ccccc2)c2cc(N)ccc2c2ccc(N)cc21`, the compound was called inactive.

Take `COc1cccc2c1C(=O)c1c(O)c3c(c(O)c1C2=O)C[C@@](O)(C(=O)CO)CC3OC1CC(N2CCOC(OC)C2)C(O)C(C)O1` (stereo partly drawn): the compound was classed as inactive.

On to `COP(=S)(OC)SCN1C(=O)c2ccccc2C1=O`, for which the compound was called inactive.

In the case of `Cc1ccc([N+](=O)[O-])[c]2c1[O][Hg]2`, the outcome was inactive.

In the case of `CC(O)CN1CCN(CC(=O)[O-])CCN(CC(=O)[O-])CCN(CC(=O)[O-])CC1.[Gd+3]` (stereo not drawn), the compound was called inactive.

`Oc1ccc([C@H]2CNCc3c2ccc(O)c3O)cc1O`: the compound was classed as inactive.

For the compound `CC(C)N[C@@H]1CCn2c(=O)[nH]c3cccc(c32)[C@@H]1O`, the result was inactive.

As for `CC(=C(CCOC(=O)C(C)C)SSC(CCOC(=O)C(C)C)=C(C)N(C=O)Cc1cnc(C)nc1N)N(C=O)Cc1cnc(C)nc1N`, the compound was classed as inactive.

In the case of `O=S(=O)(CC1CS1)c1ccc(Oc2ccccc2)cc1` (stereo not drawn), the result was inactive.

Regarding `CN1CC(=O)N2C(Cc3c([nH]c4ccccc34)[C@H]2c2ccc3c(c2)OCO3)C1=O` (stereo partly drawn), the outcome was inactive.

On to `CC(C)[N+](C)(CCC(C(N)=O)(c1ccccc1)c1ccccc1)C(C)C`, for which the result was inactive.

On to `S=C(SSC(=S)N1CCCCC1)N1CCCCC1`, for which the outcome was inactive.

Turning to `O=c1c2ccccc2[se]n1-c1ccccc1`, the result was inactive.

For `O=C(Nc1ccc(Br)cc1)c1cc(Br)cc(Br)c1O`, the result was inactive.

On to `COC1(CS(=O)c2ccccc2)CCN(CCc2c[nH]c3ccc(F)cc23)CC1` (stereo not drawn), for which the result was inactive.

For `O=C1C=CC[C@@H]2[C@H]3CCCN4CCC[C@@H](CN12)[C@@H]34`, the result was inactive.

For `CN1CC[C@@]2(C)c3cc(OC(=O)Nc4ccccc4)ccc3N(C)[C@@H]12`, the compound was called inactive.

(Values after PubChem BioAssay AID1224852 (National Center for Advancing Translational Sciences (NCATS), 2016).)
